# Measured values from PubChem BioAssay (Tox21).
# Where “and” joins values, the source holds several entries; their conditions need not be identical. Equal entries are not always repeated. Results filed as inconclusive are left out. Where a call stands in place of a potency, no number is given. Some compounds were tested as several samples or in several runs, with calls that do not always agree. Calls of active or inactive are those of the source. Calls come from the whole dose curve; as a rule, active = well fitted inhibition curve with a large enough effect in the repeat runs; inconclusive = weak or mixed curves, or effect the other way; inactive = no such curve, though single readings can be large or run the other way.
# Assay: qHTS assay to identify small molecule antagonists of the retinoic acid receptor (RAR) signaling pathway (AID 1159552; note: nearly all actives have a fitted effect of over 50% in size)
# Conditions: C3RL4 RARE luciferase reporter, retinol-stimulated, 6 h; series mostly up to 92.4 µM
# Method in brief: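 Luminescent RARE reporter read-out in C3RL4 cells: 6 hr co-treatment at 37 C of test compounds with retinol at 1 uM final. Cells plated overnight beforehand; luciferase reagent incubated 30 min at room temperature before reading.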
# Potency is the fitted concentration of half-maximal effect.
row,Structure (SMILES),Potency
1,COP(=S)(OC)Oc1nc(Cl)c(Cl)cc1Cl,inactive
2,C[C@]12CC[C@H]3[C@@H](CCC4=CC(=O)CC[C@@H]43)[C@@H]1CC[C@@H]2OC(=O)CCc1ccco1,inactive
3,O=[N+]([O-])c1ccccc1-c1ccccc1,inactive
4,Nc1ccccc1-c1ccccc1,inactive
5,O=[N+]([O-])c1cccc2cccc([N+](=O)[O-])c12,54.7 µM (active)
6,CN/C(=N\[N+](=O)[O-])NCc1cnc(Cl)s1,inactive
7,CCN(CC)CCc1c[nH]c2ccccc12,inactive
8,ClC1(Cl)C2(Cl)C3(Cl)C4(Cl)C(Cl)(Cl)C5(Cl)C3(Cl)C1(Cl)C5(Cl)C24Cl (centres undefined),inactive
9,ClC(Cl)C(Cl)(Cl)Cl,inactive
10,BrCCCBr,inactive
11,O=C(N[C@H]1N=C(c2ccccc2F)c2cccc3c2N(CC3)C1=O)c1cc2ccccc2[nH]1,inactive
12,O=S1OCC2C(CO1)C1(Cl)C(Cl)=C(Cl)C2(Cl)C1(Cl)Cl (centres undefined),48.6 µM (active) and 54.4 µM (active)
13,Cc1ccn2nc(S(=O)(=O)Nc3c(F)cccc3F)nc2n1,inactive
14,CSSC,inactive
15,CN(C)CCc1c[nH]c2ccccc12,inactive
16,Oc1cccc(Cl)c1Cl,inactive
17,C[C@H]1[C@H](c2ccc(Cl)cc2)SC(=O)N1C(=O)NC1CCCCC1,inactive
18,CC(C)=CCN1CC[C@@]2(C)c3cc(O)ccc3C[C@@H]1[C@@H]2C,inactive
19,CC(Cl)CCl (centres undefined),inactive
20,CN,inactive

row,Structure (SMILES),Potency
1,CC(Cc1ccccc1)N(C)Cc1ccco1 (centres undefined),inactive
2,O=[N+]([O-])c1ccc(Cl)c(Cl)c1Cl,inactive
3,Brc1cccc(-c2ccccc2)c1,inactive
4,Cc1cccc(Cc2cnc[nH]2)c1C,inactive
5,NC(=O)C(Cl)Cl,inactive
6,O=C(O)CCCCCCNC1c2ccccc2CCc2ccccc21,inactive
7,CN1C2CCC(C)(C)C1CC(OC(=O)C(O)(c1cccs1)c1cccs1)C2 (centres undefined),inactive
8,Oc1cc(Cl)cc(Cl)c1,inactive
9,Oc1cc(Cl)c(Cl)c(Cl)c1Cl,53.2 µM (active)
10,CC(=O)[O][Pb]([c]1ccccc1)([c]1ccccc1)[c]1ccccc1,0.486 µM (active)
11,O=[N+]([O-])C(Br)Br,inactive
12,CCCCCCCCCCCCCCn1cc[n+](C)c1,13.7 µM (active) and 24.1 µM (active) and inactive
13,ClCBr,inactive
14,[O]=[Cr][O][Cr]=[O],inactive
15,COP(=O)(OC)Oc1ccc([N+](=O)[O-])cc1,inactive
16,O=[N+]([O-])c1ccc(CCl)cc1,inactive
17,CCOC(=O)CCN(SN(C)C(=O)Oc1cccc2c1OC(C)(C)C2)C(C)C,61.1 µM (active)
18,O=C(Cl)c1ccccc1F,inactive
19,CN(C)C(=S)SSC(=S)N(C)C,214 nM (active) and 306 nM (active)
